Reference: PubChem BioAssay (Tox21)
Records with an inconclusive call do not appear. The source made the active and inactive calls. Unless noted, calls come from the whole dose curve; as a rule, active = well fitted curve in the direction sought with a large enough effect in the repeat runs; inconclusive = weak or mixed curves; inactive = no such curve, though single readings can be large; an effect the other way counts as inactive or inconclusive.

Legend:
[1] = qHTS RealTime-Glo MT Cell Viability Assay in HEK293 cells - 8 hour (AID 1224887); note: top concentration of the series differs between compounds; nearly all actives have a fitted effect of over 50% in size
In short: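 Measured as luminescence from the same continuously cultured HEK293 wells at successive time points (0, 8, 16, 24, 32, 40 h) after compound addition. Reagent present from seeding; dosing at 5 h; incubation 37 C.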

[2] = A CellTox Green Cytotoxicity Assay to monitor cytotoxicity in HEK293 cells - 16 hour (AID 1224888); note: nearly all actives have a fitted effect of over 35% in size
In short: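 Homogeneous no-lysis format: HEK293 cell suspension mixed with CellTox Green reagent, seeded, incubated 5 h at 37 C/5% CO2, then dosed by pintool with compound in DMSO.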

[3] = qHTS RealTime-Glo MT Cell Viability Assay in HepG2 cells - 0 hour (AID 1224889); note: nearly all actives have a fitted effect of over 50% in size
In short: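 qHTS, HepG2, 600 cells/well, RealTime-Glo (NanoLuc + prosubstrate) added with cells; 5 h preincubation; DMSO compound addition; 37 C; luminescence at 0/8/16/24/32/40 h.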

[4] = A CellTox Green Cytotoxicity Assay to monitor cytotoxicity in HepG2 cells - 8 hour (AID 1224890); note: nearly all actives have a fitted effect of over 45% in size
In short: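 Fluorescent DNA-binding dye, 600 HepG2 cells/well, 5 h preincubation then compound in DMSO; same plates read at 0–40 h, 37 C.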

[5] = qHTS assay to identify small molecule antagonists of the estrogen receptor alpha (ER-alpha) signaling pathway using the BG1 cell line in the presence of 0.1 nM 17-beta-estradiol - cell viability counter screen (AID 1259241); note: nearly all actives have a fitted effect of over 40% in size
In short: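 Cytotoxicity counter-screen: live-cell protease activity measured by fluorescence (30 min reagent step) in the same wells. Cells were VM7Luc4E2 with endogenous ER-alpha and ERE-driven luciferase, treated 22 hr at 37C alongside 0.1 nM 17beta-estradiol final.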

[6] = qHTS assay to identify small molecule antagonists of the androgen receptor (AR) signaling pathway using the MDA cell line in the presence of 0.5 nM R1881 - cell viability counter screen (AID 1259242); note: nearly all actives have a fitted effect of over 45% in size
In short: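 Human breast carcinoma MDA-kb2 cells, cultured without CO2, receive compounds alongside 0.5 nM (final) R1881 agonist. After 16 hr at 37C, viability is taken as live-cell protease signal.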

[7] = target: Estrogen receptor (Homo sapiens) (UniProt P03372); test: qHTS assay to identify small molecule antagonists of the estrogen receptor alpha (ER-alpha) signaling pathway using the BG1 cell line in the presence of 0.1 nM 17-beta-estradiol (AID 1259244); note: nearly all actives have a fitted effect of over 50% in size
Sequence of Estrogen receptor (Homo sapiens) (P03372 whole entry, looked up): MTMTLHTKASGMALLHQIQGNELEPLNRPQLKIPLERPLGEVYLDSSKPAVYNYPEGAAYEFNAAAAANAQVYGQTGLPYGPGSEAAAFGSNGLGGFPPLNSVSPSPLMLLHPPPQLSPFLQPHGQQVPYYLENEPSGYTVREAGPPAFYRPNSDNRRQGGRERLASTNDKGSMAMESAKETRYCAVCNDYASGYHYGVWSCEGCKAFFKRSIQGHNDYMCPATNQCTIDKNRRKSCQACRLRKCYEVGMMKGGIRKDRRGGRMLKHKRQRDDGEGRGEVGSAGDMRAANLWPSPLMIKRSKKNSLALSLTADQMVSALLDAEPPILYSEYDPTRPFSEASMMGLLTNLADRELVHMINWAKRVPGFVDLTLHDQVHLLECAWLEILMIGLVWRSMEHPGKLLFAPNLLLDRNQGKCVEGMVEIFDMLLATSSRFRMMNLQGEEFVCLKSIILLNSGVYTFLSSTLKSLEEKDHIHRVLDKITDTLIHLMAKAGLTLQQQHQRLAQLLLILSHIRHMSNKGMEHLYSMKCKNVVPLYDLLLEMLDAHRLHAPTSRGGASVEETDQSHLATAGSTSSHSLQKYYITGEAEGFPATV
In short: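 Seeding of stripped-serum-adapted VM7Luc4E2 cells, 24 h attachment, compound transfer, then 0.1 nM final 17beta-estradiol; after 22 h incubation, ONE-Glo reagent and luminescence reading.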

[8] = qHTS assay to identify small molecule HDAC inhibitors (AID 1259364);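 note: wild-type HCT-116 cells with endogenous class I/II HDAC activity; top concentration of the series differs between compounds; nearly all actives have a fitted effect of over 45% in size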
In short: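 After a 2 hr compound incubation (37C, 5% CO2), HCT-116 cells seeded at 1,500/well the day before received HDAC-Glo reagent; signal read as luminescence after 30 min at room temperature.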

[9] = qHTS assay to identify small molecule HDAC inhibitors - cell viability counter screen (AID 1259365); note: series mostly up to about 92 µM; nearly all actives have a fitted effect of over 50% in size
In short: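 CellTiter-Glo luminescence (30 min, room temperature) reported viability after a 2 h compound exposure at 37 C. Cells: wild-type HCT-116, 1,500 per well, seeded the night before.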

[10] = qHTS assay to identify small molecule agonists of the sonic hedgehog signaling (Shh) pathway - cell viability counter screen (AID 1259366); note: nearly all actives have a fitted effect of over 50% in size
In short: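 Cytotoxicity counter screen: CellTiter-Fluor reagent added after 23 h compound exposure, then 1 h at 37C and fluorescence read. Cells were 3T3 Gli1-Luc, seeded 2,000 per well and dosed 4 h post-plating.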

[11] = qHTS assay to identify small molecule antagonists of the sonic hedgehog signaling (Shh) pathway - cell viability counter screen (AID 1259367); note: nearly all actives have a fitted effect of over 55% in size
In short: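 Cytotoxicity was assessed in parallel with Shh reporter activity by measuring live-cell protease fluorescence (CellTiter-Fluor) in NIH/3T3 cells stably carrying Gli1-Luc, treated with compound under conditioned medium stimulation for 23 hr plus 1 hr reagent incubation.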

[12] = qHTS assay to identify small molecule agonists of the sonic hedgehog signaling (Shh) pathway (AID 1259368; calls by dose curve;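 note: NIH/3T3-derived 3T3Gli1-Luc cells carrying a stable Gli1-driven firefly luciferase reporter; series mostly up to about 92 µM; nearly all actives have a fitted effect of over 15% in size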)
In short: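 Stable NIH/3T3 Gli1-Luc reporter clone; 24 hr cpd exposure after a 4 hr settling period; luminescence endpoint.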

[13] = target: Estrogen receptor beta (Homo sapiens) (UniProt Q92731); test: qHTS assay to identify small molecule agonists of the estrogen receptor beta (ER-beta) signaling pathway (AID 1259377; active = well fitted activation curve with a large enough effect in the signal ratio in the repeat runs, not every such curve was filed as active; the % refers to the signal ratio)
Sequence of Estrogen receptor beta (Homo sapiens) (Q92731 whole entry, looked up): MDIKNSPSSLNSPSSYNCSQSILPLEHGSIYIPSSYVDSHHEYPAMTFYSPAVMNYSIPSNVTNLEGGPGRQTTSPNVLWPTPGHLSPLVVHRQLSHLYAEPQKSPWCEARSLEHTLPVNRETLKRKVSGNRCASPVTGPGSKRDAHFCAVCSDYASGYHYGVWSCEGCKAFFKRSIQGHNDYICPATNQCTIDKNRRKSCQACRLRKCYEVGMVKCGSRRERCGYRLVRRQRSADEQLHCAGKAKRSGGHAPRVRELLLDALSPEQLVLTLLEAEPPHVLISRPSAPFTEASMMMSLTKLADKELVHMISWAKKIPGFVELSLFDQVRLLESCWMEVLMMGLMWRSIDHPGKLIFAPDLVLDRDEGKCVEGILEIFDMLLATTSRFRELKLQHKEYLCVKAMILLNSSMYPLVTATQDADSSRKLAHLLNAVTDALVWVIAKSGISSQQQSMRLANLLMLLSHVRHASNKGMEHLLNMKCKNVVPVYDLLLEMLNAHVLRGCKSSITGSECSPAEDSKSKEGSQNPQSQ
In short: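 Ratiometric beta-lactamase FRET read-out came after 2 h substrate loading at room temperature. It followed 16 h compound treatment at 37C of GripTite HEK293T cells carrying a UAS-bla reporter, plated in 2% charcoal-stripped FBS medium.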

[14] = target: Estrogen receptor beta (Homo sapiens) (UniProt Q92731); test: qHTS assay to identify small molecule antagonists of the estrogen receptor beta (ER-beta) signaling pathway (AID 1259378; active = well fitted inhibition curve with a large enough effect in the signal ratio in the repeat runs, not every such curve was filed as active; the % refers to the signal ratio; note: potency is the fitted concentration of half-maximal effect)
In short: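 ER-beta-UAS-bla HEK293T (GripTite) cells in 2% charcoal-stripped FBS medium were preincubated 6 hr at 37C, dosed with compound, then stimulated with 1 nM E2 (final) for 16 hr; beta-lactamase reporter read by B/G FRET fluorescence after 2 hr substrate loading.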

[15] = qHTS assay to identify small molecule agonists of the androgen receptor (AR) signaling pathway in the presence of an antagonist - cell viability counter screen (AID 1259379);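 note: MDA-kb2 human breast cancer cells carrying an MMTV luciferase reporter; series mostly up to about 92 µM; nearly all actives have a fitted effect of over 25% in size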
In short: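 Counter screen for cell viability run in parallel with the AR agonist-mode luciferase assay. MDA-kb2 cells were co-treated with nilutamide (3.0uM final) and compounds, then incubated 16 hr at 37C, and CellTiter-Fluor fluorescence was measured.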

[16] = qHTS assay to identify small molecule agonists of the estrogen receptor beta (ER-beta) signaling pathway - cell viability counter screen (AID 1259380); note: nearly all actives have a fitted effect of over 30% in size
In short: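 In this qHTS counter screen, HEK293T cells carrying an ER-beta/UAS beta-lactamase reporter, grown in 2% charcoal-stripped FBS, received compound for 16 hr; ATP-based CellTiter-Glo luminescence was then read after 30 min at room temperature.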

[17] = qHTS assay to identify small molecule antagonists of the sonic hedgehog signaling (Shh) pathway (AID 1259369; calls by dose curve; note: nearly all actives have a fitted effect of over 45% in size)
In short: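 Gli1 transcriptional reporter (firefly Luc) in NIH/3T3 background, conditioned-medium activated. 24hr exposure, luminescence endpoint.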

[18] = target: Androgen receptor (Homo sapiens) (UniProt P10275); test: qHTS assay to identify small molecule agonists of the androgen receptor (AR) signaling pathway in the presence of an antagonist (AID 1259381; calls by dose curve; note: nearly all actives have a fitted effect of over 15% in size)
Sequence of Androgen receptor (Homo sapiens) (P10275 whole entry, looked up): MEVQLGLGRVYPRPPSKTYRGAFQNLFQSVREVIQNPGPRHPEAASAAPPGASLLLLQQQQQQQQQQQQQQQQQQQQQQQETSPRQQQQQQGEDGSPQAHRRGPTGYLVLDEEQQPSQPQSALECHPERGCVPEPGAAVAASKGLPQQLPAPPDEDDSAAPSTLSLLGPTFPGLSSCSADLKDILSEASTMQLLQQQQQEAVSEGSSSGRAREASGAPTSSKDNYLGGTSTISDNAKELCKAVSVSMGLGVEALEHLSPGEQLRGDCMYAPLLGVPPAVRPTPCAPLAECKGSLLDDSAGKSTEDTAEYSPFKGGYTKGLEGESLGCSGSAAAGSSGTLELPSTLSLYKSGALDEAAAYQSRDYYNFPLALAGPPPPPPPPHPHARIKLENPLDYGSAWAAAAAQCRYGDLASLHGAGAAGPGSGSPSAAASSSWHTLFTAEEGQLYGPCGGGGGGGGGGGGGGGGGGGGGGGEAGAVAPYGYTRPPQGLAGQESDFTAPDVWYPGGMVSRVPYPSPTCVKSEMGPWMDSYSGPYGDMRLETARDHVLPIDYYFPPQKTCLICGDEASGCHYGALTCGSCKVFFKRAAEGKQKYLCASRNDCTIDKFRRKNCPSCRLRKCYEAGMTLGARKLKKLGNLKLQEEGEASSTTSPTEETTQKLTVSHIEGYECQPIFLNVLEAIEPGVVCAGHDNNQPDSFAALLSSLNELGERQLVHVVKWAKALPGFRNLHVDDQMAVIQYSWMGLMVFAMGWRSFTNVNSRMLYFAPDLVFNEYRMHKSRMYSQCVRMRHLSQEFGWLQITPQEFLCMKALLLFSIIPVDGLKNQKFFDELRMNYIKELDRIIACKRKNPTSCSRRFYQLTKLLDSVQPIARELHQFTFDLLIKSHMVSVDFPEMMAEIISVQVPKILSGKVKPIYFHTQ
In short: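 AR antagonist background: nilutamide 3.0uM final. Cell line: MDA-kb2, MMTV-driven luciferase, responsive to both AR and GR. Exposure 16hr, 37C, no CO2; ONE-Glo luminescence.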
% is set by controls: 0 for no effect and ±100 for the full control effect.

CCCCCCCCCCCCCCCCCCOCCO
inactive: activity change, negative = cytotoxicity [1] 1.44% [at 15.8 µM] | activity change [2] 5.03% [at 15.8 µM, active compounds read high] | activity change, negative = cytotoxicity [3] 2.77% [at 15.8 µM] | cytotoxicity increase [4] -4.91% [at 15.8 µM] | activity change, negative = cytotoxicity [5] 4.04% [at 19 µM] | viability change, negative = cytotoxic [6] -0.694% [at 19 µM] | activity change, negative = inhibition [7] -1.58% [at 19 µM] | activity change, negative = inhibition [8] -2.36% [at 19 µM] | activity change, negative = cytotoxicity [9] 0.0538% [at 19 µM] | viability change, negative = cytotoxic [10] 1.32% [at 19 µM] | viability change, negative = cytotoxic [11] -0.0007% [at 19 µM] | activity change [12] -0.0679% [at 18.9 µM] | activation [13] -0.0155% [at 19 µM] | activity, negative = inhibition [14] 4.09% [at 19 µM] | activity change, negative = cytotoxicity [15] -11.2% [at 19 µM] | activity change, negative = cytotoxicity [16] -1.63% [at 19 µM]

CCN(CC)CCN
inactive: Potency [1] | Potency [2] | Potency [3] | Potency [4] | outcome [5] | outcome [6] | outcome [7] | Potency [8] | outcome [9] | outcome [11] | outcome [12] | Potency [17] | Potency [13]

C=C(C)c1cccc(C(C)(C)N=C=O)c1
inactive: Potency [1] | Potency [2] | Potency [3] | Potency [4] | outcome [5] | outcome [6] | outcome [7] | Potency [8] | outcome [9] | outcome [10] | outcome [11] | outcome [12] | Potency [17] | Potency [13] | outcome [15] | outcome [16]

OC1(c2ccc(Cl)cc2)CCNCC1
inactive: Potency [1] | Potency [2] | Potency [3] | Potency [4] | outcome [5] | outcome [6] | outcome [7] | Potency [8] | outcome [9] | outcome [10] | outcome [11] | outcome [12] | Potency [13] | Potency [14] | outcome [15] | outcome [16] | outcome [18]

COC(=O)/C=C\C(=O)O
inactive: Potency [1] | Potency [2] | Potency [3] | Potency [4] | outcome [5] | outcome [6] | outcome [7] | Potency [8] | outcome [9] | outcome [10] | outcome [11] | outcome [12] | Potency [17] | Potency [13] | outcome [15] | outcome [16]

CC1CC(=O)CC(C)(C)C1 (stereo not drawn)
inactive: Potency [1] | Potency [2] | Potency [3] | Potency [4] | outcome [5] | outcome [6] | outcome [7] | Potency [8] | outcome [9] | outcome [10] | outcome [11] | outcome [12] | Potency [17] | outcome [15]

CC(=O)CCc1ccc(OC(C)=O)cc1
inactive: Potency [1] | Potency [2] | Potency [3] | Potency [4] | outcome [5] | outcome [6] | outcome [7] | Potency [8] | outcome [9] | outcome [10] | outcome [11] | outcome [12] | Potency [13] | Potency [14] | outcome [15] | outcome [16]

C[C@H]1[C@@H](c2ccccc2)NC(=O)N1C
inactive: Potency [1] | Potency [2] | Potency [3] | Potency [4] | outcome [5] | outcome [6] | outcome [7] | Potency [8] | outcome [9] | outcome [10] | outcome [11] | outcome [12] | Potency [17] | Potency [13] | Potency [14] | outcome [15] | outcome [16]

O=C(O)c1cc2ccccc2nc1C(=O)O
inactive: Potency [1] | Potency [2] | Potency [3] | Potency [4] | outcome [5] | outcome [6] | outcome [7] | Potency [8] | outcome [9] | outcome [10] | outcome [12] | Potency [17] | Potency [13] | Potency [14] | outcome [16]

CCCC(CC)c1ccccc1 (stereo not drawn)
inactive: Potency [1] | Potency [2] | Potency [3] | Potency [4] | outcome [5] | outcome [6] | outcome [7] | Potency [8] | outcome [9] | outcome [10] | outcome [11] | outcome [12] | Potency [13] | Potency [14] | outcome [15] | outcome [16]

C/C(CC(C)C)=N\O
inactive: Potency [1] | Potency [2] | Potency [3] | Potency [4] | outcome [5] | outcome [6] | outcome [7] | Potency [8] | outcome [9] | outcome [10] | outcome [11] | outcome [12] | Potency [13] | Potency [14] | outcome [15] | outcome [16]

CCC(C)OC(C)CC (stereo not drawn)
active: Potency [14] 28.3 µM
inactive: Potency [1] | Potency [2] | Potency [3] | Potency [4] | outcome [5] | outcome [6] | outcome [7] | Potency [8] | outcome [9] | outcome [10] | outcome [12] | Potency [17] | Potency [13] | outcome [18]

C[Si]1(C)O[Si](C)(C)O[Si](C)(C)O[Si](C)(C)O[Si](C)(C)O1
inactive: Potency [1] | Potency [2] | Potency [3] | Potency [4] | outcome [5] | outcome [6] | outcome [7] | Potency [8] | outcome [9] | outcome [10] | outcome [11] | outcome [12] | Potency [17] | outcome [15] | outcome [16]

OC[C@@H](O)C(O)[C@@H](O)CO (stereo partly drawn)
inactive: Potency [1] | Potency [2] | Potency [3] | Potency [4] | outcome [5] | outcome [6] | Potency [8] | outcome [9] | outcome [10] | outcome [11] | outcome [12] | Potency [17] | outcome [16]

C=Cc1ccc(C(C)(C)C)cc1
inactive: Potency [1] | Potency [2] | Potency [3] | Potency [4] | outcome [5] | outcome [6] | Potency [8] | outcome [9] | outcome [10] | outcome [11] | outcome [12] | Potency [17] | outcome [15] | outcome [16]

O=C1CCCCO1
inactive: Potency [1] | Potency [2] | Potency [3] | Potency [4] | outcome [5] | outcome [6] | outcome [7] | Potency [8] | outcome [9] | outcome [12] | Potency [17] | Potency [13] | Potency [14] | outcome [15] | outcome [16]

O=Cc1cc2ccccc2o1
inactive: Potency [1] | Potency [2] | Potency [3] | Potency [4] | outcome [5] | outcome [6] | Potency [8] | outcome [9] | outcome [10] | outcome [11] | outcome [12] | Potency [17] | outcome [15] | outcome [16]
